In PubChem BioAssay AID1159580 (chemical genetic matrix, 2015):
The campaign covered roughly 5,500 compounds. About 2,000 (36%) were called active. Another 18% or so got no clear call; they are omitted. Cut-off read from the data, not from the text of the source: active = normalized growth mostly below about 0.91 (no sharp cut-off); inconclusive = no clear call, values can overlap the other calls; inactive = mostly above about 0.92. Some of the results follow.

Test: chemical genetic growth profiling, strain panel (AID 1159580);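 note: tested at 20 µM; growth read once vehicle control cultures reached saturation at 30 °C; 1 = growth at the plate median or of vehicle wells; lower values mean less growth of the strain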
Details: growth OD
[1] = S. cerevisiae deletion strains, locus YAL013W, strain DEP1, active compounds read low
[2] = S. cerevisiae deletion strains, locus YBR229C, strain ROT2, active compounds read low
[3] = S. cerevisiae deletion strains, locus YCL061C, strain MRC1, active compounds read low
[4] = S. cerevisiae deletion strains, locus YDL101C, strain DUN1, active compounds read low
[5] = S. cerevisiae deletion strains, locus YDL134C, strain PPH21, active compounds read low
[6] = S. cerevisiae deletion strains, locus YDR150W, strain NUM1, active compounds read low
[7] = S. cerevisiae deletion strains, locus YEL061C, strain CIN8, active compounds read low
[8] = S. cerevisiae deletion strains, locus YGR078C, strain PAC10, active compounds read low
[9] = S. cerevisiae deletion strains, locus YHR030C, strain SLT2, active compounds read low
[10] = S. cerevisiae deletion strains, locus YHR087W, strain rtc3, active compounds read low
[11] = S. cerevisiae deletion strains, locus YJR043C, strain POL32, active compounds read low
[12] = S. cerevisiae deletion strains, locus YJR075W, strain HOC1, active compounds read low
[13] = S. cerevisiae deletion strains, locus YLR039C, strain RIC1, active compounds read low
[14] = S. cerevisiae deletion strains, locus YLR058C, strain SHM2 (second series), active compounds read low
[15] = S. cerevisiae deletion strains, locus YLR085C, strain ARP6, active compounds read low
[16] = S. cerevisiae deletion strains, locus YLR262C, strain YPT6, active compounds read low
[17] = S. cerevisiae deletion strains, locus YML094W, strain GIM5, active compounds read low
[18] = S. cerevisiae deletion strains, locus YMR219W, strain ESC1, active compounds read low
[19] = S. cerevisiae deletion strains, locus YMR263W, strain SAP30, active compounds read low
[20] = S. cerevisiae deletion strains, locus YMR307W, strain GAS1, active compounds read low
[21] = S. cerevisiae deletion strains, locus YNL153C, strain GIM3, active compounds read low
[22] = S. cerevisiae deletion strains, locus YNL298W, strain CLA4 (second series), active compounds read low
[23] = S. cerevisiae deletion strains, locus YNL322C, strain KRE1, active compounds read low
[24] = S. cerevisiae deletion strains, locus YNR030W, strain Alg12, active compounds read low
[25] = S. cerevisiae deletion strains, locus YPL055C, strain LGE1, active compounds read low
[26] = S. cerevisiae deletion strains, locus YPL241C, strain CIN2, active compounds read low
[27] = S. cerevisiae deletion strains, locus YPR135W, strain CTF4, active compounds read low
[28] = S. cerevisiae deletion strains, locus YKL190W, strain CNB1, active compounds read low
[29] = S. cerevisiae strains, strain wild type, active compounds read low

Measured: normalized growth

Cc1onc2c(=O)n(-c3ccccc3)nc(-c3ccccc3)c12
active: [9] 0.517 | [12] 0.622 | [13] 0.57 | [15] 0.769 | [16] 0.574 | [20] 0.568 | [23] 0.929
inactive: [1] 0.98 | [2] 0.983 | [3] 0.98 | [4] 0.954 | [5] 0.981 | [6] 0.934 | [7] 0.968 | [8] 0.947 | [10] 0.978 | [11] 1.01 | [14] 0.984 | [17] 0.978 | [18] 0.955 | [19] 0.974 | [21] 1 | [22] 0.911 | [24] 0.945 | [25] 1.02 | [26] 0.959 | [27] 0.68

NC(N)=NC(N)=Nc1ccccc1C(F)(F)F
inactive: [1] 0.987 | [2] 0.982 | [3] 1.01 | [4] 0.969 | [6] 0.895 | [7] 0.993 | [8] 0.979 | [9] 0.935 | [10] 0.966 | [11] 0.998 | [12] 1.01 | [28] 0.997 | [13] 0.989 | [14] 0.982 | [15] 1.01 | [16] 0.997 | [17] 0.923 | [18] 0.987 | [19] 1.06 | S. cerevisiae deletion strains, locus YNL128W, strain TEP1, active compounds read low 0.984 | [21] 1.02 | [22] 0.938 | [23] 0.993 | [24] 0.983 | [25] 0.962 | [27] 0.922 | [29] 0.986

CCOC(=O)c1sc2sc(C(=O)c3ccc(Cl)cc3)c(C)c2c1C
inactive: [1] 1 | [2] 1.03 | [4] 1 | [5] 1.01 | [6] 0.91 | [7] 1.02 | [8] 1.01 | [9] 1.1 | [10] 1.01 | [11] 0.991 | [12] 1.03 | [28] 1.02 | [13] 1.06 | [14] 1.01 | [15] 1.06 | [16] 1.06 | [17] 1.01 | [18] 1 | [19] 0.937 | [20] 1.07 | [21] 1 | [22] 1.05 | [23] 1.01 | [24] 1.03 | [25] 0.904 | [26] 1.01 | [27] 1.09 | [29] 1.02

CCOC(=O)c1sc(S(C)=NC(=O)Nc2ccc(Cl)cc2)c2c1CCC=C2 (stereo not drawn)
active: S. cerevisiae deletion strains, locus YLR113W, strain HOG1, active compounds read low 0.859
inactive: S. cerevisiae deletion strains, locus YAR019C, strain CDC15, active compounds read low 0.985 | S. cerevisiae deletion strains, locus YBL105C, strain PKC1, active compounds read low 0.974 | S. cerevisiae deletion strains, locus YBR135W, strain CKS1, active compounds read low 0.974 | S. cerevisiae deletion strains, locus YBR136W, strain MEC1, active compounds read low 0.974 | S. cerevisiae deletion strains, locus YBR160W, strain CDC28, active compounds read low 0.978 | S. cerevisiae deletion strains, locus YDL017W, strain CDC7, active compounds read low 0.979 | S. cerevisiae deletion strains, locus YDL028C, strain MPS1, active compounds read low 0.971 | [4] 0.97 | S. cerevisiae deletion strains, locus YDL108W, strain KIN28, active compounds read low 0.972 | S. cerevisiae deletion strains, locus YDL132W, strain cdc53, active compounds read low 0.965 | S. cerevisiae deletion strains, locus YDL214C, strain PRR2, active compounds read low 0.922 | S. cerevisiae deletion strains, locus YDR052C, strain DBF4, active compounds read low 0.981 | S. cerevisiae deletion strains, locus YDR054C, strain cdc34, active compounds read low 0.974 | S. cerevisiae deletion strains, locus YDR226W, strain ADK1, active compounds read low 0.963 | S. cerevisiae deletion strains, locus YDR477W, strain SNF1, active compounds read low 0.937 | S. cerevisiae deletion strains, locus YER123W, strain YCK3, active compounds read low 0.923 | S. cerevisiae deletion strains, locus YER133W, strain GLC7, active compounds read low 0.945 | S. cerevisiae deletion strains, locus YFL009W, strain cdc4, active compounds read low 0.973 | S. cerevisiae deletion strains, locus YFL029C, strain CAK1, active compounds read low 0.977 | S. cerevisiae deletion strains, locus YFR003C, strain YPI1, active compounds read low 0.976 | S. cerevisiae deletion strains, locus YFR019W, strain FAB1, active compounds read low 0.94 | S. cerevisiae deletion strains, locus YFR028C, strain CDC14, active compounds read low 0.975 | S. cerevisiae deletion strains, locus YGR040W, strain KSS1, active compounds read low 0.922 | S. cerevisiae deletion strains, locus YGR052W, strain FMP48, active compounds read low 0.954 | S. cerevisiae deletion strains, locus YGR092W, strain DBF2, active compounds read low 0.947 | [9] 1.05 | S. cerevisiae deletion strains, locus YHR079C, strain IRE1, active compounds read low 1.01 | S. cerevisiae deletion strains, locus YHR082C, strain KSP1, active compounds read low 1.02 | S. cerevisiae deletion strains, locus YHR205W, strain SCH9, active compounds read low 0.959 | S. cerevisiae deletion strains, locus YIL147C, strain SLN1, active compounds read low 0.968 | S. cerevisiae deletion strains, locus YJL095W, strain BCK1, active compounds read low 0.963 | S. cerevisiae deletion strains, locus YJL128C, strain PBS2, active compounds read low 0.94 | S. cerevisiae deletion strains, locus YJL157C, strain FAR1, active compounds read low 0.941 | S. cerevisiae deletion strains, locus YJR016C, strain ILV3, active compounds read low 0.976 | S. cerevisiae deletion strains, locus YJR066W, strain TOR1 (second series), active compounds read low 0.923 | S. cerevisiae deletion strains, locus YJR066W, strain TOR1, active compounds read low 1.02 | S. cerevisiae deletion strains, locus YKL048C, strain ELM1, active compounds read low 0.96 | S. cerevisiae deletion strains, locus YKL067W, strain YNK1, active compounds read low 0.938 | S. cerevisiae deletion strains, locus YKL101W, strain HSL1, active compounds read low 0.902 | S. cerevisiae deletion strains, locus YKL193C, strain SDS22, active compounds read low 0.974 | S. cerevisiae deletion strains, locus YKL203C, strain TOR2, active compounds read low 1.02 | S. cerevisiae deletion strains, locus YLR133W, strain CKI1, active compounds read low 0.926 | S. cerevisiae deletion strains, locus YLR403W, strain SFP1, active compounds read low 0.953 | S. cerevisiae deletion strains, locus YML070W, strain DAK1, active compounds read low 0.916 | S. cerevisiae deletion strains, locus YMR001C, strain CDC5, active compounds read low 0.978 | S. cerevisiae deletion strains, locus YMR205C, strain PFK2 (second series), active compounds read low 0.951 | S. cerevisiae deletion strains, locus YMR277W, strain FCP1, active compounds read low 0.974 | S. cerevisiae deletion strains, locus YNL006W, strain LST8, active compounds read low 0.982 | S. cerevisiae deletion strains, locus YNL020C, strain ARK1, active compounds read low 0.93 | S. cerevisiae deletion strains, locus YNL161W, strain CBK1, active compounds read low 0.978 | S. cerevisiae deletion strains, locus YNL183C, strain NPR1, active compounds read low 1 | S. cerevisiae deletion strains, locus YNL207W, strain RIO2, active compounds read low 0.968 | S. cerevisiae deletion strains, locus YNL222W, strain SSU72, active compounds read low 0.975 | S. cerevisiae deletion strains, locus YNL307C, strain MCK1 (second series), active compounds read low 0.951 | S. cerevisiae deletion strains, locus YOL078W, strain AVO1, active compounds read low 0.96 | S. cerevisiae deletion strains, locus YOL136C, strain PFK27, active compounds read low 0.895 | S. cerevisiae deletion strains, locus YOR061W, strain CKA2, active compounds read low 0.945 | S. cerevisiae deletion strains, locus YOR119C, strain RIO1, active compounds read low 0.998 | S. cerevisiae deletion strains, locus YOR231W, strain MKK1, active compounds read low 0.894 | S. cerevisiae deletion strains, locus YOR329C, strain SCD5, active compounds read low 0.976 | S. cerevisiae deletion strains, locus YPL031C, strain PHO85, active compounds read low 0.94 | S. cerevisiae deletion strains, locus YPL153C, strain RAD53, active compounds read low 0.953 | S. cerevisiae deletion strains, locus YPL204W, strain HRR25, active compounds read low 0.9 | S. cerevisiae deletion strains, locus YPL209C, strain IPL1, active compounds read low 0.968 | S. cerevisiae deletion strains, locus YPL256C, strain CLN2, active compounds read low 0.999 | S. cerevisiae deletion strains, locus YPR025C, strain CCL1, active compounds read low 0.981 | S. cerevisiae deletion strains, locus YPR106W, strain ISR1, active compounds read low 0.962 | S. cerevisiae deletion strains, locus YPR111W, strain DBF20, active compounds read low 0.985 | S. cerevisiae deletion strains, strain NNK1, active compounds read low 0.961 | S. cerevisiae deletion strains, strain TSCII, active compounds read low 0.97
